# According to PubChem BioAssay (NCATS):
# Values without a mark were called inactive. Calls follow the shape of the dose curve; as a rule, active = well fitted inhibition curve with a large enough effect; inconclusive = small, poorly fitted or top-dose-only effect; inactive = flat fitted curve, though single readings scatter.
# Tested on: Nanoluciferase (engineered Oplophorus gracilirostris luciferase)
# Experiment: Primary Nanoluciferase (NLuc) qHTS assay for identification of artifact compounds. (AID 1845222);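 also: NLuc secreted into diluted conditioned medium of S16 cells; 0% = DMSO and -100% = no enzyme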
# Details: NLuc-conditioned medium, Nano-Glo luminescence, 5 min; series mostly up to 54.1 µM; activity, negative = inhibition: at the top concentration
# Outline: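 S16 cell supernatant NLuc, 1:55; cpds qHTS; 15 min RT dark; Nano-Glo substrate 1:100, 5 min; luminescence; Hill fit of % inhibition.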
row,SMILES,"activity, negative = inhibition [%]"
1,CCC[C@H](N[C@H]1CCc2cc(F)cc(F)c2C1)C(=O)Nc1cn(C(C)(C)CNCC(C)(C)C)cn1,-1.14
2,CCCc1ccc(OCC(=O)N(Cc2nc(-c3cccnc3)no2)C(C)C)cc1,0.344
3,CCCCCCCOc1cc2c(cc1/C(C)=C/c1ccc(C(=O)O)cc1)C(C)(C)CCS2(=O)=O,4.21
4,CC(=O)C1=C(O)C=C2Oc3c(C(C)=O)c(O)c(C)c(O)c3[C@]2(C)C1=O,-8.46
5,NS(=O)(=O)c1ccc(NC(=O)Nc2ccc(F)cc2)cc1,4.06
6,COc1cccc(N2CCN(C3=Nc4c(F)cccc4[C@H](CC(=O)O)N3c3cc(C(F)(F)F)ccc3OC)CC2)c1,2.36
7,COc1cc2c(cc1-c1c(C)noc1C)ncc1[nH]c(=O)n(C(C)c3ccccn3)c12 (configuration not stated),-18.2
8,CCC(CC)C(c1ccc(Nc2nc3ccccc3s2)cc1)n1cncn1 (configuration not stated),-7.97
9,COC1CCN(C(=O)c2cc(Cc3n[nH]c(=O)c4ccccc34)ccc2F)CC1,-10.7
10,COc1cc2c(NC3CCN(C(C)C)CC3)nc(N3CCC(F)(F)CC3)nc2cc1OCCCN1CCCC1,0.163
11,COc1ccc(NC(=O)c2ccc(C(=N)N(C)C)cc2)c(C(=O)Nc2ccc(Cl)cn2)c1,-3.62
12,Fc1ccc(N2CCCCC2)c(NC(=S)c2ccncc2)c1,-8.95
13,Cn1cc(-c2ccc(S(=O)(=O)n3ccc(/C=C/C(=O)Nc4ccccc4N)c3)cc2)cn1,1.11
14,Cc1cn(CCN2CCN(c3ccccc3-c3cc(C#N)cc(C(=O)NCCCN4CCCC4)c3)CC2)c2ccccc12,1.5
15,Cc1cc2ncc(C(=O)NCC(C)(C)NCC(=O)N3CCC[C@H]3C#N)cn2n1,0.76
16,Cc1cc2c(N3CCCC3)nc(N3CCCC3)nc2n1C,-0.311

row,SMILES,"activity, negative = inhibition [%]"
1,Cc1cc(N2CCOCC2)ccc1Nc1nc(NC2CCCCC2)c2[nH]cnc2n1,0
2,COc1ccc(N(C(=O)Nc2c(C)cccc2C)c2cc(Nc3ccc(N4CCN(C)CC4)cc3)ncn2)c(OC)c1,-11.8
3,Cn1nc(C(C)(C)C)cc1C(=O)N[C@@H](Cc1cccc(Cl)c1)C(=O)NCC#N,1.45
4,O=C(Nc1cc(C(F)(F)F)ccc1N1CCCCC1)c1ccncc1,1.14
5,O=C(NCC1(c2nc(-c3ccccc3)cs2)CCOCC1)c1cccc(-c2noc(C(F)(F)F)n2)c1,-7.05
6,CCC[C@@]1(CCc2ccccc2)CC(O)=C([C@H](CC)c2cccc(NS(=O)(=O)c3ccc(C(F)(F)F)cn3)c2)C(=O)O1,-18.5
7,Cc1ccc(CNc2ncnc3ccc(-c4ccc(CO)o4)cc23)o1,4.12
8,CCCCCc1ccc(/C=C/C(=O)Nc2cc(Cl)ccc2C(=O)O)cc1,-1.03
9,CC(C)(CNC(=O)c1cccc(-c2noc(C(F)(F)F)n2)c1)c1coc(-c2ccccc2)n1,-5.19
10,C=CC(=O)Nc1ccc(CN2C(=O)N(c3cc(OC)cc(OC)c3)Cc3cnc(Nc4ccc(N5CCN(C)CC5)cc4)nc32)cc1,-2.66
11,CC(C)CCNC(=O)[C@H](CC(C)C)NC(=O)[C@H]1O[C@@H]1C(=O)O,4.43
12,Cc1ccc(C)c(-c2cc(C(F)(F)F)nn2-c2ccc(S(N)(=O)=O)cc2)c1,-2.96
13,O=c1[nH]c([C@@H]2CCCN2)nc2c1oc1ccc(Cl)cc12,1.31
14,O=C(NC[C@H]1CN(c2ccc(N3CCOCC3=O)cc2)C(=O)O1)c1ccc(Cl)s1,4.69
15,COc1ccc2nc3n[nH]c(C)c3c(NCCOCCO)c2c1,-11.4
16,COc1cc2c(cc1OC)CN(C(=O)/C=C/c1c(-c3ccccc3)n(C)c3ncccc13)CC2,-6.91
